NR2F2 inh = NR2F2 (human) inhibition, primary screen; HEK293T NGFI-A luciferase reporter, luminescence; hit rate 0.7% among 370,000; inhibition, % at 8.6 µM; AID 686940;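 active means inhibition above a per-plate cutoff, mean inhibition of test wells between control levels plus 3 SD, cut at about 38% in these data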;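 further: cells cotransfected with COUP-TFII expression vector driving the NGFI-A reporter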
Gli-Sufu block = blocks Gli-Sufu signaling in a luciferase reporter. Sufu-KO-LIGHT fibroblasts, Gli luciferase reporter luminescence. inhibition, % at 5 µM. hit rate 0.74% among 340,000;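 active means inhibition above about 55%, limit read from the data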
H9c2 protect = modulators protecting cardiomyocytes from myocardial damage; protection from H2O2 cell death, % at 20 µM; AID 588492; H9c2 cardiomyocytes, H2O2 injury protection, ATPLite, 2 h; hit rate 0.63% among 360,000;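 active means compounds giving at least 50% protection of heart cells from peroxide-induced death in the single-dose screen, raw or plate-pattern-corrected value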
GalR3 antag = human GalR3 antagonism | hit rate 0.44% among 360,000 | O60755 | AID 651719 | inhibition, % at 3 µM | HEK293 GalR3-CNG cAMP membrane potential fluorescence; galR3 body fused to GalR1 C-terminus;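 active means inhibition above the screen-wide average plus 3 SD, cut at about 13% in these data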;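 further: forskolin and galanin both at EC90 stimulate the cells; cAMP rise reported by CNG channel membrane potential dye signal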
Target sequence (O60755 1-299 limits assumed): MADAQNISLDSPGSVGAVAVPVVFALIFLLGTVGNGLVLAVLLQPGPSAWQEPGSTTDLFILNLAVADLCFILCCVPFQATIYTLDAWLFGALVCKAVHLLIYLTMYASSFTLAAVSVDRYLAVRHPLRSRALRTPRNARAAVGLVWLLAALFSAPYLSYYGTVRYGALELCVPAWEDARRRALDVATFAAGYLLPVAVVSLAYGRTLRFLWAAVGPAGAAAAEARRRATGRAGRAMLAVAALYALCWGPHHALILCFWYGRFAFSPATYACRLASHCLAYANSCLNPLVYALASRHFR
SMARCA2 activ = activators of SMARCA2 function. MG213 cells, MMTV-luciferase reporter, dexamethasone, overnight. activation, % at 9.1 µM. hit rate 1% among 370,000; in the data active means activation above about 7.8%
GAA850 FXN act = frataxin GAA850 promoter activation. HEK293 lucGAA850 FXN promoter luciferase reporter, 24 h; percent of 10 µM SAHA response. hit rate 0.56% among 360,000. activation, % at 6 µM. AID 540364;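 active means activation above the average of all compounds screened plus 3 SD, cutoff fixed separately per campaign, cut at about 7.5% in these data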
GAA30 FXN cntr = activates GAA30 frataxin promoter, counter-screen for GAA850 activators. shares compounds with GAA850 FXN act. HEK293 lucGAA30 FXN promoter luciferase, 24 h; DMSO = 0%, 5 µM ipriflavone = 100%. activation, % at 6 µM. hit rate 66% among 1,900;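 active means mean activation above the mean of solvent-only control wells plus 3 SD, cut at about 22% in these data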;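 further: counterscreen of GAA850 promoter hits where activity marks nonselective or luminescence artifacts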
FXN GAA850 conf = GAA850 FXN promoter activation confirmation; shares compounds with GAA850 FXN act; HEK293 lucGAA850 FXN promoter luciferase reporter, 24 h; 100% = activation by SAHA; activation, % at 6 µM; hit rate 86% among 1,900; AID 588351;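 active means mean activation above a set limit taken from the primary screen, cut at about 8% in these data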
SMARCA2 act conf = confirmation of SMARCA2 (BRM) function activators | shares compounds with SMARCA2 activ | AID 652260 | hit rate 30% among 3,500 | MG213 cells, MMTV-luciferase with dexamethasone, luminescence, overnight; MG213 cells expressing E1A, Rb sequestered; DMSO wells 0%, reference activator 100% | activation, % at 9.1 µM;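 active means activation above its plate's cutoff, the mean activation of tested wells plus 3 SD, cut at about 7.9% in these data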
GAL4-VP16 Luc = counter-screen for SMARCA2 activators: GAL4-VP16 luciferase reporter activation; shares compounds with SMARCA2 activ; HEK293 GAL4-VP16 pG5luc reporter, luciferase luminescence; scaled: DMSO wells 0%, SAHA wells 100%; activation, % at 9.1 µM; hit rate 41% among 3,500;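 active means activation above the solvent-only control well mean plus 3 SD, averaged across control plates, cut at about 5.2% in these data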
Numbers stand for hits; n = inactive; x = not tested or not shown. The list is not random: actives were taken first. Their share in the collection is about 3.4%.

SMILES | NR2F2 inh | Gli-Sufu block | H9c2 protect | GalR3 antag | SMARCA2 activ | GAA850 FXN act | GAA30 FXN cntr | FXN GAA850 conf | SMARCA2 act conf | GAL4-VP16 Luc
CCOC(=O)NC(=O)/C(C#N)=C\Nc1ccc(Cl)cc1Cl | n | n | n | n | 9.0 | 8.3 | n | n | n | 7.9
CN(C)CCNC(=O)c1cccc2nc3cccc(F)c3nc12 | n | n | n | n | 52 | 25 | n | 142 | 194 | 14
CCC(=O)Nc1cc2c(cc1Cl)-c1ccccc1C2 | n | n | n | n | 9.5 | 8.4 | 85 | 31 | n | n
O=C(Oc1ccccc1/C=C\C(=O)c1cc2ccccc2o1)c1ccccc1 | n | n | n | n | 8.7 | 8.7 | 110.8 | 42.7 | n | 9.6
C=CCOc1ccc(/C=N/NC(=O)C(=O)N2CCCCCC2)cc1OC | n | n | n | n | n | n | x | x | x | x
Cn1ncc(Br)c1NC(=O)Nc1ccc(Cl)cc1 | x | n | n | x | x | n | x | x | x | x
C/C(=N\NC(=O)Nc1ccccc1)c1ccc2ccccc2c1 | n | n | n | n | n | n | x | x | x | x
Cc1ccc(/C(C#N)=C\c2ccc(N3CCOCC3)o2)cc1 | n | n | n | n | 9.1 | 22 | 120 | 53 | 14 | 21
CCOC(=O)N1CCN(S(=O)(=O)c2ccc(OC)c(C(=O)N3CCCCC3)c2)CC1 | n | n | n | n | n | n | x | x | x | x
Cc1ccc2cc(CCNC(=O)CC(C)(C)C)c(=O)[nH]c2c1C | n | n | n | n | n | n | x | x | x | x
O=C1Cc2c([nH]c3ccc(Br)cc23)-c2ccccc2N1 | n | n | n | n | 9.2 | 67.5 | 167.3 | 201.3 | 19.0 | n
O=[N+]([O-])c1ccc(N2CCN(CC3CCCCC3)CC2)cc1 | n | n | n | n | n | n | x | x | x | x
COc1cccc2sc(Nc3nnc(-c4cccs4)o3)nc12 | n | n | n | n | 15.2 | 7.7 | 37.0 | 39.9 | n | 14.1
N#Cc1cc(Oc2cccc3cccnc23)c(-n2nnc3ccccc32)cc1C#N | n | x | n | n | 14 | 7.7 | n | 15 | n | n
CCOC(=O)c1sc(-c2ccccc2)cc1N | n | n | n | n | 9.0 | 8.9 | 87 | 23 | n | 6.4
COc1ccc(OC)c2nc3c(C(=O)NCCN(C)C)cccc3nc12 | n | n | n | n | 21 | 15 | n | 79 | 52 | n
Cn1c2ccccc2c(=O)c2cc(NCCCN3CCOCC3)ccc21 | n | n | n | n | 15 | 17 | 143 | 58 | 18 | 8.7
CC(=O)c1ccc(S(=O)(=O)N2CCCC2)cc1 | n | n | n | n | n | n | x | x | x | x
C=C1[C@@H]2CC[C@H]3[C@]4(C)[C@@H](O)CC[C@@](C)(C(=O)OC)[C@H]4C[C@H](O)[C@]3(C2)[C@H]1O | n | x | x | x | n | x | x | x | x | x
CCC(C)N(C(=O)CN1C(=O)C2CCCCN2C(=O)c2ccccc21)C(C)CC (centres undefined) | n | x | x | x | n | x | x | x | x | x
CC(=O)c1cnc2nc(SCc3ccc(C)cc3)nn2c1C | n | n | n | n | n | n | x | x | x | x
COc1ccc(C2NS(=O)(=O)OCC2C)cc1 (centres undefined) | x | n | n | x | x | n | x | x | x | x
CC(=O)c1cnc2cc(-c3ccc(C)cc3)nn2c1C | n | n | n | n | 10 | 11 | 128 | 42 | n | 9.9
COCCNC(=O)/C(C#N)=C/c1ccc(O)c([N+](=O)[O-])c1 | n | n | n | n | n | n | x | x | x | x
CCOc1ccc(NC(=O)CC2C(=O)N(C)C(=S)N2Cc2ccc3c(c2)OCO3)cc1 (centres undefined) | n | n | n | n | n | n | x | x | x | x
CCc1ccc(C(=O)Cn2ncc(Cl)c(Cl)c2=O)cc1 | n | n | n | n | 17 | 8.5 | n | 15 | n | n
